Assay results published in PubChem BioAssay (Tox21).
Inconclusive results are not listed. Activity calls are given as the source filed them. Unless noted, calls come from the whole dose curve.

Assays:
[1] = Nuclear factor erythroid 2-related factor 2/antioxidant responsive element (Nrf2/ARE) small molecule agonists: qHTS cell viability counter screen in human keratinocytes (AID 1919968; active = well fitted curve in the direction sought with a large enough effect in the repeat runs; an effect the other way counts as inactive or inconclusive; note: nearly all actives have a fitted effect of over 55% in size)
Procedure, shortened: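 Measured as CellTiter-Fluor fluorescence, this readout tracks cytotoxicity in the same wells as the ARE-luciferase screen. HaCaT reporter cells (1,500/well) received compounds after a 5 h pre-incubation and were exposed for 23 h.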

[2] = Nuclear factor erythroid 2-related factor 2/antioxidant responsive element (Nrf2/ARE) small molecule agonists: luciferase reporter gene qHTS assay in human keratinocytes (AID 1919969); note: nearly all actives have a fitted effect of over 35% in size; note: potency is the fitted concentration of half-maximal effect
[3] = target: Gonadotropin-releasing hormone receptor (Homo sapiens) (UniProt P30968); assay: Human gonadotropin-releasing hormone receptor (GnRHR) small molecule agonists, calcium flux assay in GnRHR-HEK293 cells (AID 1920063); note: nearly all actives have a fitted effect of over 35% in size
Chain of Gonadotropin-releasing hormone receptor (Homo sapiens) (P30968 whole entry, looked up): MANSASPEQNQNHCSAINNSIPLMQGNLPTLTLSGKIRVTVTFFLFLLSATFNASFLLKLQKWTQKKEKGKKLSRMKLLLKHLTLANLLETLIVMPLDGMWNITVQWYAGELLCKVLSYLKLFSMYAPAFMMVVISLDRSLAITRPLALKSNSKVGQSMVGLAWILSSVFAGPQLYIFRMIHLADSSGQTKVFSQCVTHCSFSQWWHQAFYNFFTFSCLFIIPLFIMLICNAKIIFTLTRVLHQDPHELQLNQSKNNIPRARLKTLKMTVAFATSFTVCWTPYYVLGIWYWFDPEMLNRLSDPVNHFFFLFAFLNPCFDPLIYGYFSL
Procedure, shortened: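 Fluorescence kinetics (480 nm excitation, 540 nm emission; 3 min, 1 s steps) report calcium mobilisation in human GnRHR-HEK293 cells in agonist mode. Dye incubation: 1 h, 37 C.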

[4] = target: KiSS-1 receptor (Homo sapiens) (UniProt Q969F8); assay: Human kisspeptin (KISS1R) small molecule agonists, calcium flux assay in KISS1R-HEK293 cells (AID 1920064; active = well fitted curve in the direction sought with a large enough effect in the repeat runs; an effect the other way counts as inactive or inconclusive)
Chain of KiSS-1 receptor (Homo sapiens) (Q969F8 whole entry, looked up): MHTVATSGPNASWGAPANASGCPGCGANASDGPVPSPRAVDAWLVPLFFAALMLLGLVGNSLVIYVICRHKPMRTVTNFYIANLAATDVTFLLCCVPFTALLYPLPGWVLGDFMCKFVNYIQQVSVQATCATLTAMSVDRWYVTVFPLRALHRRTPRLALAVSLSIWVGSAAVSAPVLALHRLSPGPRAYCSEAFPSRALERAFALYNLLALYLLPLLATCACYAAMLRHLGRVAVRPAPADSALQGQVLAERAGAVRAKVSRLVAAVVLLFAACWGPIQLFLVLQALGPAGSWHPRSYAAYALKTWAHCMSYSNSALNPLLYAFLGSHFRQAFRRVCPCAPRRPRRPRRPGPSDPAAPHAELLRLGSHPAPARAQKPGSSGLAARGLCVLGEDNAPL
Procedure, shortened: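 Measures KISS1R agonism through calcium-sensitive dye fluorescence in stably transfected HEK293 cells, read for 3 min after pin-tool compound delivery; 15-point titrations in triplicate.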

[5] = G protein-coupled receptor (GPCR) small molecule agonists, calcium flux assay: HEK293 wild type cell line counter screen (AID 1920065)
Procedure, shortened: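 Readout: fluorescence at 480 nm excitation/540 nm emission, sampled at 1 s intervals for 3 min. Cells had been cultured 18 h, then dye-loaded 1 h at 37 C before compound or ATP addition.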

[6] = p53 small molecule agonists, cell-based qHTS assay with human liver microsomes (AID 1963577);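 note: p53 response element beta-lactamase reporter cells with liver microsomes plus NADPH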
Procedure, shortened: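 p53RE-bla cells; 5 h settle, 37 C/5% CO2; cpd + HLM 0.5 mg/mL + NADPH 0.5 mg/mL (final); 16 h 37 C; LiveBLAzer 2 h RT dark; fluorescence readout.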

[7] = p53 small molecule agonists, cell-based qHTS assay with rat liver microsomes (AID 1963578)
Procedure, shortened: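 Rat liver microsome activation: microsomes 0.5 mg/mL, NADPH 0.5 mg/mL final; p53RE-bla cells, 16 h 37 C; LiveBLAzer readout, 2 h RT dark.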

[8] = p53 small molecule agonists, cell-based qHTS assay with human liver microsomes: qHTS cell viability counter screen (AID 1963579); note: nearly all actives have a fitted effect of over 45% in size
Procedure, shortened: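 Luminescent CellTiter-Glo read-out, 30 min at room temperature, gauged cytotoxicity in p53RE-bla cells exposed 16 h at 37 C to DMSO-dissolved compounds with metabolic activation by human liver microsomes and NADPH, each 0.5 mg/mL final.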

[9] = p53 small molecule agonists, cell-based qHTS assay with rat liver microsomes: qHTS cell viability counter screen (AID 1963580); note: nearly all actives have a fitted effect of over 45% in size
Procedure, shortened: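 p53RE-bla HCT-116 cells (4,000/well) rested 5 h at 37 C, then given Tox21 compounds in DMSO with rat liver microsomes (0.5 mg/mL final) plus NADPH (0.5 mg/mL final) for 16 h at 37 C. Viability read by CellTiter-Glo luminescence after 30 min at room temperature.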

[10] = p53 small molecule agonists, cell-based qHTS assay: qHTS cell viability counter screen (AID 1963581); note: nearly all actives have a fitted effect of over 45% in size
Procedure, shortened: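 In the same plates used for the p53 bla reporter, HCT-116 cells given compounds for 16 h at 37 C received CellTiter-Glo; luminescence was recorded 30 min later at room temperature.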

[11] = p53 small molecule agonists, cell-based qHTS assay (AID 1963582; active = well fitted activation curve with a large enough effect in the signal ratio in the repeat runs, not every such curve was filed as active; the % refers to the signal ratio)
Procedure, shortened: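 Compounds are pin-transferred in DMSO onto p53RE-bla cells and incubated 16 h at 37 C. The B/G FRET beta-lactamase substrate is then applied for 2 h at RT and fluorescence recorded.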

[12] = target: 5-hydroxytryptamine receptor 2A (Homo sapiens) (UniProt P28223); assay: 5-hydroxytryptamine receptor 2A (HTR2A) small molecule agonists, cell-based qHTS assay (AID 1963587); note: nearly all actives have a fitted effect of over 30% in size
Chain of 5-hydroxytryptamine receptor 2A (Homo sapiens) (P28223 whole entry, looked up): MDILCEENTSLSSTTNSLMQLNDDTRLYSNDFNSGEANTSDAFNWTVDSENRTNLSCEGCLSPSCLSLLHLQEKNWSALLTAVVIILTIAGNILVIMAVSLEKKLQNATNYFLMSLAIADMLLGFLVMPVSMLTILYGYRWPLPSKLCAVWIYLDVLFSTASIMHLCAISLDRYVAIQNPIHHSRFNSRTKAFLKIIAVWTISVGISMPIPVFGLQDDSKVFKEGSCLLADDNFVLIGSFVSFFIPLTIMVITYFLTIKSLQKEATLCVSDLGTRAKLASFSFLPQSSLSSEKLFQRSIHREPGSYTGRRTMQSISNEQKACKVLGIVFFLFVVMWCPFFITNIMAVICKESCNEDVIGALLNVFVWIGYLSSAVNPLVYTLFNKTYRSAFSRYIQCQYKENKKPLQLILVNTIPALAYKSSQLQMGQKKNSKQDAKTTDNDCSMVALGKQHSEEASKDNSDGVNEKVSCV
Procedure, shortened: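 HTR2A-CHO cells, plated 18 h at 37 C/5% CO2, dye-loaded 1 h at 37 C; compounds in DMSO added by pin tool (agonist mode). Intracellular calcium flux read as kinetic fluorescence on FDSS over 2 min at 1 s intervals.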

[13] = target: Muscarinic acetylcholine receptor M1 (Homo sapiens) (UniProt P11229); assay: Cholinergic receptor muscarinic 1 (CHRM1) small molecule agonists, cell-based qHTS assay (AID 1963589); note: nearly all actives have a fitted effect of over 35% in size
Chain of Muscarinic acetylcholine receptor M1 (Homo sapiens) (P11229 whole entry, looked up): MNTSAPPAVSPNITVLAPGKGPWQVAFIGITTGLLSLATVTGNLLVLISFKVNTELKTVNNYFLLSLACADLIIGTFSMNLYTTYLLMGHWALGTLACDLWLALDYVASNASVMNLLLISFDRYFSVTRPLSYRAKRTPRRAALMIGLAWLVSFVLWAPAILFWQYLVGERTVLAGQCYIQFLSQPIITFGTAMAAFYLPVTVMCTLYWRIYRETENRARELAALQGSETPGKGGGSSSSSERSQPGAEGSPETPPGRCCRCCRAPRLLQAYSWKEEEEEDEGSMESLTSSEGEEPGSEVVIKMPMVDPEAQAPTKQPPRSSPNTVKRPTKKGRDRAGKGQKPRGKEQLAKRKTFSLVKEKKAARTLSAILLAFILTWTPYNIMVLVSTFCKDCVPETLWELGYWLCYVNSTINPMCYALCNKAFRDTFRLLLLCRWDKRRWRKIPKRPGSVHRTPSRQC
Procedure, shortened: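 Each compound was tested at 15 concentrations across three independent runs on dye-loaded CHO cells stably expressing human CHRM1, reading intracellular calcium fluorescence kinetically at 1 sec intervals.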

[14] = target: Beta-2 adrenergic receptor (Homo sapiens) (UniProt P07550); assay: Adrenergic beta2 receptor (ADRB2) small molecule antagonists, cell-based qHTS assay (AID 1963592); note: series mostly up to about 92 µM; nearly all actives have a fitted effect of over 50% in size
Chain of Beta-2 adrenergic receptor (Homo sapiens) (P07550 whole entry, looked up): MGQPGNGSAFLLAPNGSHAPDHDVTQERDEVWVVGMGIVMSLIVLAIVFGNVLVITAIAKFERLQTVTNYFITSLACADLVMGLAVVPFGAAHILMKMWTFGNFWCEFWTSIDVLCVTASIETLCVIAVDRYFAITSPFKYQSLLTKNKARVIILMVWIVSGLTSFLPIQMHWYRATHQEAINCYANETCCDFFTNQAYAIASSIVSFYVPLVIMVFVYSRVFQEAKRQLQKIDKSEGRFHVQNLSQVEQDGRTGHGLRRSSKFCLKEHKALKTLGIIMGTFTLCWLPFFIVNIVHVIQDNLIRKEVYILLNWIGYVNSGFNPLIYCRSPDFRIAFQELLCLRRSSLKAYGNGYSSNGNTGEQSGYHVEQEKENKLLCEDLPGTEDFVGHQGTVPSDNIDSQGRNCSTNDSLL
Procedure, shortened: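 Cells (CHO, stable ADRB2 overexpression) incubated 18-20hr at 37C; compounds added from DMSO; agonist mix (1nM isoproterenol, 100uM IBMX, 25uM Ro-20-1724) added; 0.5hr RT; d2-cAMP and anti-cAMP-cryptate added; 1hr RT; 665/615 nm read.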

[15] = target: D(2) dopamine receptor (Homo sapiens) (UniProt P14416); assay: Dopamine D2 receptor (DRD2) small molecule agonists, cell-based qHTS assay (AID 1963594); note: nearly all actives have a fitted effect of over 35% in size
Chain of D(2) dopamine receptor (Homo sapiens) (P14416 whole entry, looked up): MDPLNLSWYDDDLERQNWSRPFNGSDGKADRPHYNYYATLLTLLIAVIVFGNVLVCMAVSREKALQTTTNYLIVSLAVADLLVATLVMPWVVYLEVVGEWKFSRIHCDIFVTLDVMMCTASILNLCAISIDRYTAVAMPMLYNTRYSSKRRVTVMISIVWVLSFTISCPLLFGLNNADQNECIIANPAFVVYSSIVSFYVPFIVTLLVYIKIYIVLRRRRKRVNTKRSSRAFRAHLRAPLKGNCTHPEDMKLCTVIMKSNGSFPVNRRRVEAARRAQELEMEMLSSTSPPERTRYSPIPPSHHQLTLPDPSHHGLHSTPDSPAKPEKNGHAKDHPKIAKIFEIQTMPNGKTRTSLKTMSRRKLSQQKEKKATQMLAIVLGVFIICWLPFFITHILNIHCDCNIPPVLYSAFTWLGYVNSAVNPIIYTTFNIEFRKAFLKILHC
Procedure, shortened: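 HEK293 cells stably expressing DRD2 were cultured 24 h at 37 C, then given Ro20-1724 (0.1 mM final) and compounds for 10 min at room temperature. NKH477 (200nM) was then added for 30 min. cAMP was read by HTRF.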

[16] = target: D(2) dopamine receptor (Homo sapiens) (UniProt P14416); assay: Dopamine D2 receptor (DRD2) small molecule antagonists, cell-based qHTS assay (AID 1963595; active = well fitted inhibition curve with a large enough effect in the signal ratio in the repeat runs, with a control signal flat; the % refers to the signal ratio)
Procedure, shortened: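 In this cell-based antagonist screen, compounds act for 10 min at room temperature before a 30 min challenge with 12 nM quinpirole and 200 nM NKH477. cAMP is quantified by HTRF competition in DRD2-HEK293 cells containing 0.1 mM Ro20-1724.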

[17] = target: Muscarinic acetylcholine receptor M1 (Homo sapiens) (UniProt P11229); assay: Cholinergic receptor muscarinic 1 (CHRM1) small molecule antagonists, cell-based qHTS assay (AID 1963588); note: nearly all actives have a fitted effect of over 40% in size
Procedure, shortened: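 CHRM1-CHO calcium-flux assay, antagonist mode. Cells were seeded 18 h, dye-loaded 1 h at 37 C and given compound for 5 min at RT, then acetylcholine was added at 50nM. FDSS fluorescence was read 3 min; 15 concentrations, three runs.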

[18] = cAMP Responsive Elements (CRE) small molecule agonists, cell-based qHTS assay (AID 1963590)
Procedure, shortened: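 Cell line: CRE-bla HEK 293T; medium DMEM/10% dialyzed FBS/0.1 mM NEAA/1 mM pyruvate/25 mM HEPES; 3 h compound exposure; beta-lactamase FRET readout after 2 h substrate loading at RT.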

[19] = cAMP Responsive Elements (CRE) small molecule antagonists, cell-based qHTS assay (AID 1963591; active = well fitted inhibition curve with a large enough effect in the signal ratio in the repeat runs, not every such curve was filed as active; the % refers to the signal ratio)
Procedure, shortened: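 Inhibition of NKH477-driven (0.25 uM final) CRE-beta-lactamase signal in HEK293T cells, 3 h compound exposure at 37 °C, detected by FRET substrate fluorescence.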

[20] = target: Beta-2 adrenergic receptor (Homo sapiens) (UniProt P07550); assay: Adrenergic beta2 receptor (ADRB2) small molecule agonists, cell-based qHTS assay (AID 1963593);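 note: CHO cells stably overexpressing human ADRB2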
Procedure, shortened: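 CHO cells stably over-expressing ADRB2 were plated overnight at 37C, then dosed with compounds plus a stimulation mix containing 100uM IBMX and 25uM Ro-20-1724 for 0.5hr at room temperature. cAMP was measured by HTRF competition, 1hr.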
% is set by controls: 0 for no effect and ±100 for the full control effect.

CCCCN1CCCC1C(=O)Nc1c(C)cc(C)cc1C (stereo not given)
inactive: Potency [1] | Potency [2] | Potency [3] | outcome [4] | outcome [5] | Potency [6] | Potency [7] | Potency [8] | Potency [9] | Potency [10] | Potency [11] | Potency [12] | Potency [13] | Potency [14] | Potency [15] | Potency [16]

CC(C)(C)c1cccc(O)c1
inactive: Potency [1] | Potency [3] | outcome [4] | outcome [5] | Potency [6] | Potency [7] | Potency [8] | Potency [9] | Potency [10] | Potency [11] | Potency [17] | Potency [13] | Potency [18] | Potency [19] | Potency [14] | Potency [20] | Potency [15] | Potency [16]
active: Potency [2] 61.1 µM

CCOc1nc2cccc(C(=O)O)c2n1Cc1ccc(-c2ccccc2-c2nn[nH]n2)cc1
inactive: Potency [1] | Potency [2] | Potency [3] | outcome [4] | outcome [5] | Potency [6] | Potency [7] | Potency [8] | Potency [9] | Potency [10] | Potency [11] | Potency [18] | Potency [19] | Potency [20] | Potency [15] | Potency [16]

CCN[C@@H]1C[C@H](N)[C@@H](OC2OC(CN)=CCC2N)[C@H](O)[C@H]1O[C@H]1OC[C@](C)(O)[C@H](NC)[C@H]1O (stereo not given in full)
inactive: activity change, negative = cytotoxicity [1] -5.32% [at 0.349 µM] | activity, positive = activation [2] 8.13% [at 0.349 µM] | activity change [3] -1.46% [at 0.217 µM, active compounds read high] | activation [4] -0.712% [at 0.29 µM] | activation [5] 1.44% [at 0.217 µM] | activation [6] 2.31% [at 0.249 µM] | activation [7] -0.776% [at 0.249 µM] | activity change, negative = cytotoxicity [8] 1.03% [at 0.249 µM] | activity change, negative = cytotoxicity [9] -10.4% [at 0.249 µM] | activity change, negative = cytotoxicity [10] -18.4% [at 0.249 µM] | activation [11] 5.55% [at 0.249 µM] | activation [18] -0.986% [at 0.349 µM] | activity change, negative = inhibition [19] -9.29% [at 0.349 µM] | activity change, negative = inhibition [14] -0.979% [at 0.349 µM] | activation [20] 7.07% [at 0.349 µM] | activation [15] -8.99% [at 0.349 µM] | activity change, negative = inhibition [16] 14.9% [at 0.348 µM]

C[C@H](N)[C@H](O)c1cccc(O)c1
inactive: Potency [1] | Potency [2] | Potency [3] | outcome [4] | outcome [5] | Potency [6] | Potency [7] | Potency [8] | Potency [9] | Potency [10] | Potency [11] | Potency [13] | Potency [18] | Potency [19] | Potency [14] | Potency [15] | Potency [16]
